Data: PubChem BioAssay (NCI)
The panel holds about 83,000 compounds, 20% with a hit somewhere; the sample as a whole holds those more often.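 Cell lines were cultured in 96-well plates, exposed to a single compound concentration, and assessed for percent growth 48 hours later.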 The source made the active and inactive calls. How the source made its calls: active means growth percent below 10; inactive means the rest.

Each compound was assayed on SK-OV-3 ovarian (assay: NCI-60 one-dose screen, 48 h (100 = growth as untreated, 0 = no growth, -100 = all killed)). Details: 10 µM unless noted.

**Q.** `Nc1ccc(C2=NN(c3ccccc3)C(c3ccc(Cl)cc3)C2)cc1` (stereo not given) was tested. Which growth did it give?
**A.** 90.1% (inactive)

**Q.** Which growth does the source give for `O=C1C[C@@H]2/C(=C(O)\C=C\c3ccccc3)C(=O)C=C[C@@H]2O1` here?
**A.** 86.1% (inactive)

**Q.** With `COc1ccc(-c2cc(C(=O)Nc3nc4cc(C)c(C)cc4s3)nc3cc(-c4ccccc4)nn23)cc1OC` as the compound, how does the growth read?
**A.** 105% (inactive)

**Q.** Which growth does the source give for `CCC(=O)Nc1ccccc1C#C/C=C\C#Cc1ccccc1C(F)(F)F` here?
**A.** 52.3% (inactive)

**Q.** `Oc1ccccc1C=Nc1ccccc1N=Cc1ccccc1O.[Cu+2]` was tested. Which growth did it give?
**A.** 76% (inactive)

**Q.** With `CCOc1cccc(C2CC(=O)Nc3cc4c(cc32)OCO4)c1` (stereo not given) as the compound, how does the growth read?
**A.** 86.6% (inactive)

**Q.** With `NC(N)=NN=c1c(=O)c2ccccc2c1=O` as the compound, how does the growth read?
**A.** 98.1% (inactive)

**Q.** `O=[N+]([O-])c1ccc(Oc2cccc(C(F)(F)F)c2)c([N+](=O)[O-])c1` was tested. Which growth did it give?
**A.** 44.5% (inactive)

**Q.** `CCCCCCCCCCCCNc1ncnc2[nH]ncc12` was tested. Which growth did it give?
**A.** 105% (inactive)

**Q.** `Cc1ccc2c(c1)C(=O)/C(=C/c1ncc([N+](=O)[O-])n1C)O2` was tested. Which growth did it give?
**A.** 0.948% (active)

**Q.** Which growth does the source give for `O=C(/C=C/c1cccnc1)NCCCCC1CCCN(C(=O)c2ccccc2)C1` (stereo not given) here?
**A.** 91.6% (inactive)

**Q.** For `O=C(/C=C/c1cccnc1)/C=C/c1cccnc1`, which growth is on record?
**A.** 31% (inactive)

**Q.** With `COc1ccc(-n2nnc(C(=O)O)c2-c2cc(OC)c(OC)c(OC)c2)cc1` as the compound, how does the growth read?
**A.** 99.1% (inactive)

**Q.** How did the growth turn out when `COc1cc2c(cc1OCCCCCn1c(-c3ccc(OCc4ccccc4)cc3)nc3cc(N4CCOCC4)ccc31)N=C[C@@H]1CCCN1C2=O` was run?
**A.** 35.3% (inactive)

**Q.** How did the growth turn out when `O=C1C(=O)c2ccc(Br)cc2-c2cc(Br)ccc21` was run?
**A.** 81% (inactive)
